Pf Dd2 inh = qHTS Primary assay for Inhibitors of Plasmodium falciparum Dd2 growth in vitro. 120,000 compounds, 4.3% hits. P. falciparum Dd2 growth, SYBR Green, 72 h. AID 1347417, 2020. Potency, µM (titrated, usually from 28.9 µM), for the others: top-dose activity, negative = inhibition, actives largely listed as inhibitors; active means well fitted inhibition curve with a large enough effect;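 further: plate controls were DMSO vehicle for no effect and reference drug for full effect; nearly all actives have a fitted effect of over 65% in size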
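Infected erythrocytes (Dd2, 0.3% parasitemia, 2.5% hematocrit final) are added to compound in RPMI-1640/Albumax II medium, grown 72 h at 37C in low oxygen, then lysed with saponin/Triton-X containing SYBR Green and read by fluorescence.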
Active calls of the source: *; i = inactive; [ ] = remark or other dose. Shown is part of a subset that was picked to be rich in hits. Potency means the concentration at half of the fitted maximal effect.

SMILES	Pf Dd2 inh
CCOc1ccccc1C1NC(=O)N(CC(=O)NC2CCCC2)C2=C1C(=O)OC2 (stereo not given)	i
Cc1c(CN(C)Cc2cccc3ncccc23)c(=O)n(-c2ccccc2)n1C	-3.9%
O=C(O)C[C@@H]1CCN(C(=O)C2CCC2)C[C@@H]1CCN1CCN(c2ccccn2)CC1	-19.0%[44.1 µM]
CCc1noc(-c2cn(C3CCN(C(=O)c4sccc4C)C3)nn2)n1 (stereo not given)	-24.6%
COc1cccc(N2CCN(C(=O)c3cnn(-c4ccc(C)cc4C)c3C3CCN(C(=O)OC(C)(C)C)CC3)CC2)c1	6.31µM*
CC(=O)N1Cc2ccccc2CC2(CCN(CC3CCCC3)CC2)C1	-25.8%
O=C(CCC1CCN(Cc2ccc(Cl)s2)CC1)N1CCN(c2ccccc2)CC1	-13.0%
CC(C)N1C(=O)CO[C@H]2CCN(Cc3ccccc3)CC[C@@H]21	-24.5%[44.1 µM]
COCCNC(=O)[C@H]1C[C@H](Oc2cccnc2)CN1C(=O)Cc1cccc(OC)c1	0.8%
CC(=O)N1C[C@@H](C(=O)N2CCC(Cc3ccccc3)CC2)[C@H](c2nc(C)no2)C1	i
CCn1ccc2sc(C)c(C(=O)N3CCOCC3)c2c1=O	-8.5%
Cc1ccc(C(=O)N2CCc3cn(C)c4cccc(c34)C2)cc1	-23.1%
Cc1ccc(C2(O)CCN(c3cc(C(F)(F)F)ccn3)CC2)nc1	-8.0%
O=C(NCC1CCCCC1)C1CCN(C(=O)c2ncn3c2COC(c2ccc(Cl)cc2)C3)CC1 (stereo not given)	i
CCc1ncc(CN2CCCC23CCN(c2ccc(C(F)(F)F)cn2)CC3)cn1	7.94µM*
CCn1cc(S(=O)(=O)NCCc2ncc(C)n2Cc2ccc(F)cc2)cn1	6.31µM*
CCc1ccccc1NC(=O)N1CCc2cc(OC)c(OC)cc2C1CC(=O)OC (stereo not given)	i
Cc1nc2c(c(-c3ccc(O)cc3)n1)CN(Cc1cncs1)CC2	-7.4%[44.1 µM]
O=C(c1ccc2c(c1)OCO2)N1CCN(C2CCNCC2)C(=O)C1	-3.9%
O=C(NCc1ccc(F)cc1)c1nc(-c2cccc(F)c2)c2cnccn12	2.51µM*
Cc1ccc(-c2nc(CSc3nncn4c3cc3occc34)c(C)o2)cc1	-12.5%
CC(C)c1noc([C@@H]2C[C@H]3C(=O)NCCCCCCN(C(=O)c4ccc(C#N)cc4)[C@H]3C2)n1	i
O=C(NC1CCCC1)c1ccc2c(c1)N(Cc1ccccc1Cl)C(=O)c1ccccc1S2	-9.1%
COCCNC[C@@H]1C=C(C)[C@H](Cc2nnc(-c3ccc(N(C)C)cc3)o2)C[C@H]1C(C)C	3.55µM*
CCC(C)NC(=O)c1ccc2c(c1)CC(=O)N2C (stereo not given)	-6.6%
SMILES	Pf Dd2 inh
O=C(NC1C[C@H]2CC[C@@H](C1)N2C(=O)Cc1ccc(F)cc1)c1ccncc1 (stereo not given in full)	i
Cc1noc(-c2ccc(C(C)(C)C)cc2)c1C(=O)NCc1cc(F)cc(F)c1	10µM*
COCCNC(=O)c1ccc2c(c1)N(C)C(CC(=O)N1CCCC1)CO2 (stereo not given)	-16.5%
COc1ccc(N2CCN(Cc3cc(=O)oc4ccc(OC)cc34)CC2)cc1	-12.7%
COCCNC(=O)C[C@@H]1C[C@H]2O[C@H](CNCc3ccncc3F)[C@@H](O)[C@H]2O1	10.0%[44.1 µM]
Cc1nn(Cc2ccccc2)c(C)c1[C@@H]1C=C[C@@H](NC(=O)CCC(=O)O)C1	-8.0%[44.1 µM]
Cc1scc(CN2CCN(c3ccc(F)cc3)CC2)c1C	-15.7%
Cc1ccc(-c2cc3c(ccn3C)c(C(=O)NCc3cccnc3)n2)cn1	i
CCOC(=O)N1CCc2c(sc(NCc3ccc(N(C)C)cc3)c2C(=O)Nc2ccc(OC)cc2)C1	11.2µM*
COc1ccc(C(=O)N2CCc3ccc(C(=O)NCc4ccccc4C)cc32)cc1	i
O=C(Cc1c[nH]c2ccccc12)N1CCC(CCOc2ccccc2F)C1 (stereo not given)	i
Cc1ccc(C2Cn3nnc(C(=O)N4CCC(C(=O)NCc5ccccc5)CC4)c3CO2)cc1 (stereo not given)	-20.6%
CN1C(=O)C(c2ccccc2)CC12CCN(C(=O)CN1CCCC1)CC2 (stereo not given)	6.2%
COc1ccc(N(C)C(=O)c2c(C)oc3c2CN(Cc2ccc(F)cc2)CC3)cc1	12.6µM*
COc1ccccc1C(=O)N1CC[C@H]2COC(=O)N2c2cc(F)ccc2C1	1.3%[44.1 µM]
CN(C)c1ccc(CNC(=O)CCCN2C(=O)CCn3nc(-c4cccn4C)cc32)cc1	-1.7%
Nc1n[nH]c(C(=O)N2C[C@@H](C(=O)O)[C@H](C3CC3)C2)c1Cl	0.8%
Cc1ccc(Oc2c(C(F)(F)F)oc3cc(OCC(=O)NC4CCCCC4)ccc3c2=O)cc1	-29.7%
COCCNC(=O)[C@H]1C[C@H](Oc2ccccc2)CN1C(=O)c1cccc(C)c1	-5.2%
O=C(CN1C(=O)C2(SCC(=O)N2c2ccc(F)c(F)c2)c2ccccc21)Nc1cccc(Cl)c1 (stereo not given)	12.6µM*
COc1cccc(CNCCSc2nnnn2C)c1OCc1ccc(Cl)cc1Cl	i
Cn1nc2n(c1=O)CCC(N)CC2 (stereo not given)	29.7%
O=S1(=O)CCC(S(=O)(=O)N2CCOCC2)C1 (stereo not given)	-3.3%
Cc1ccc(S(=O)(=O)c2c(Nc3ccccc3)sc(C(=O)c3ccc4c(c3)OCO4)c2N)cc1	12.6µM*
COC[C@@H]1CN(C(=O)c2ccc(OC)nc2OC)C[C@H]1c1ccncc1	-10.0%
SMILES	Pf Dd2 inh
O=C(NC1CCCC1)c1ccc(CSc2nc3cccnc3n2Cc2cccc(F)c2)cc1	-10.3%
COc1ccc(C(=O)Nc2nc3ccccc3n2CCOc2ccc(Cl)cc2)cc1	11.2µM*
COc1ccccc1N1CCN(CC(O)COc2ccc(Cl)c(C)c2)CC1 (stereo not given)	56.1%
CCC(CC)NC(=O)CCC1CCN(C(=O)c2ccccc2Cl)CC1	-12.6%
NS(=O)(=O)c1ccc(CCNCC2(O)CCNC2)cc1 (stereo not given)	6.4%
CNC(C)c1ccc(C(F)(F)F)cc1 (stereo not given)	14.6%[44.1 µM]
Cc1ccccc1-c1nc(C2CC(=O)N(c3ccc(Cl)cc3)C2)no1 (stereo not given)	131.0%
CCS[C@H]1CCN2C(=O)c3ccccc3NC(=O)[C@H]12	3.8%[44.1 µM]
COc1c(F)cc(CNCC2(O)CCCNC2)cc1F (stereo not given)	-0.2%
CCOCC(=O)N1CCc2nc(N3CCN(C)CC3)sc2C1	-18.6%
Cc1cccc(CC(=O)Nc2c(C(=O)Nc3cccc(F)c3)oc3ccccc23)c1	i
O=C1NC(=NC2CCCCC2)C2(CCCN(Cc3cccnc3)C2)N1c1cccnc1 (stereo not given)	4.8%
CS(=O)(=O)N1CC2(CCCN2Cc2cccc(C(N)=O)c2)Cc2ccccc21 (stereo not given)	14.1µM*
